Source: PubChem BioAssay AID624288 (National Center for Advancing Translational Sciences (NCATS), 2012)
The campaign covered roughly 340,000 compounds. About 1,400 (0.41%) were called active. A call without a number means that no potency is given here. Another 4% or so got no clear call; they are omitted. The call rests on the fitted dose curve; cell line not stated here. The sample as a whole holds a higher share of actives than the screen did.

Experiment: qHTS for Antagonists of gsp, the Etiologic Mutation Responsible for Fibrous Dysplasia/McCune-Albright Syndrome: qHTS; further: nearly all actives have a fitted effect of over 65% in size
Conditions: gsp-mutant cells, cAMP HTRF, 30 min; series mostly up to 76.9 µM
Summary of the method: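 HTRF cAMP read-out (cAMP-d2 plus anti-cAMP antibody-K in lysis buffer, 30 min RT). Before lysis, cells are exposed to compounds with […] for 30 min at 37C in DPBS containing Ca/Mg, BSA and Tween 20.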
Potency means the concentration at half of the fitted maximal effect.

Compound | Potency
NC(=O)C1(Nc2ccccc2Cl)CCCC1 | inactive
Cc1nn(-c2ccc([N+](=O)[O-])cc2)c(N)c1-c1ccccc1 | inactive
OCCN1CCN(CCO)C1=S | inactive
Cc1ccc(C)c(S(=O)(=O)N(C)c2ccc(OC(=O)C3CCN(C(=O)c4ccc(F)cc4)CC3)cc2)c1 | inactive
O=S(=O)(c1ccc(NC(=S)NN=C(C2CC2)C2CC2)cc1)N1CCOCC1 | inactive
Nc1nonc1-n1nnc(C(=O)N/N=C/C2CCCCC2)c1-c1ccccc1 | inactive
CC(C)(C)S(=O)(=O)N1Cc2cc(CO)cc(CCO)c2[C@H]1CCO | inactive
Cc1cccc(N=Nc2c(C)[nH]n(-c3ccccc3)c2=O)c1 | inactive
O=C(Nc1ccc2ccccc2c1)Nc1ccc2snnc2c1 | 31.6 µM (active)
CCCc1ccc(-c2c(C)sc(NC(=O)c3ccnn3C)c2C#N)cc1 | 20 µM (active)
CC(C)c1c(C(=O)N/N=C/c2ccc(-c3ccccc3)cc2)nnn1-c1nonc1N | inactive
COc1ccc(-c2oc3ncn(Cc4ccco4)c(=N)c3c2-c2ccc(OC)cc2)cc1 | 50.1 µM (active)
O=[N+]([O-])c1cc(Cl)cc(/C=N/NC(=S)Nc2cc(S(=O)(=O)N3CCOCC3)ccc2Cl)c1O | 50.1 µM (active)
C=CCSc1nsc(NC(=O)Nc2cccc(C(C)=O)c2)n1 | 28.2 µM (active)
CCc1ccccc1NC(=O)c1ccc2snnc2c1 | inactive
NC(=O)c1ncn([C@@H]2O[C@H](CN=C3NS(=O)(=O)c4ccccc43)[C@@H](O)[C@H]2O)n1 | inactive
CC/C(=C\c1ccc(Cl)cc1)c1ccncc1 | inactive
COc1ccc(NC(=O)C2=CC(c3ccc(OC)c(OC)c3)=NS(=O)(=O)N2C)cc1 | 39.8 µM (active)
COc1ccc(/C=C/C(=O)OCC(=O)N2CCN(S(=O)(=O)c3ccc(C)cc3C)CC2)cc1OC | inactive
O=S(=O)(O)c1cc2onnc2c2ccccc12 | inactive
CCN1CCN(Cc2c(O)ccc3c(=O)c(-c4ccc(OC)c(OC)c4)c(C(F)(F)F)oc23)CC1 | inactive
O=C(O)c1ccccc1NC(=O)c1ccccc1-c1ccccc1C(=O)O | inactive
CCC(=C/c1sc2ccc3ccccc3c2[n+]1C)/C=C1\Sc2ccc3ccccc3c2N1C | 35.5 µM (active)
O=C(CCN1C(=O)/C(=C/c2cccs2)SC1=S)NNC(=O)c1cccc(O)c1 | 31.6 µM (active)
Cc1cccc(CS(=O)(=O)c2ncc(Cl)c(C(=O)Nc3ccc(F)cc3)n2)c1 | 50.1 µM (active)
Cc1ccc(NC(=O)Nc2nnc(-c3ccncc3)s2)cc1 | 50.1 µM (active)

Compound | Potency
COc1ccc(CNC(=O)CN2C(=O)c3ccccc3S2(=O)=O)cc1 | inactive
O=C(CCc1ccccc1)Nc1ncc([N+](=O)[O-])s1 | inactive
O=c1c2ccccc2ncn1CCc1ccncc1 | inactive
CC(C)OC(=O)c1ccc(NCc2cc(O)ccc2O)cc1Cl | inactive
Cc1ccc(S(=O)(=O)N2CCC(C(=O)N3CCCCCCC3)CC2)cc1 | inactive
O=C(NNC(=O)c1ccc2ccccc2c1)c1ccc(Cl)cc1 | inactive
O=C1NC(=O)C(CCc2ccccc2)(c2ccccc2)N1 (configuration not stated) | inactive
COc1ccc(/C=C2/SC(=O)N(CCCCCC(=O)Nc3ccccc3C(=O)O)C2=S)cc1 | 22.4 µM (active)
COc1cc2c(cc1OC)C(Cc1cc(OC)c(OC)cc1[N+](=O)[O-])=NCC2 | inactive
Cc1nn(-c2ncccn2)c2c1C(=O)CC(C)(C)C2Br (configuration not stated) | inactive
CSCCC(NC(=O)COc1ccccc1)C(=O)N1CCN(c2cccc(C(F)(F)F)c2)CC1 (configuration not stated) | inactive
CCN1CCN(C(=O)c2ccc(CN(c3ccc(C)c(C)c3)S(C)(=O)=O)cc2)CC1 | inactive
O=C(COc1ccc(Cl)cc1[N+](=O)[O-])N1CCCCC1 | inactive
c1ccc(CCc2ccccn2)cc1 | inactive
O=C1NC(c2ccccc2)Cc2ccncc21 (configuration not stated) | inactive
COc1cccc(C=CC(=O)C=CC=Cc2ccccc2)c1 | inactive
COCCSc1nnc(NC(=O)CCS(=O)(=O)Cc2ccccc2)s1 | inactive
O=C(CCl)NNc1nc(-c2ccccc2)c2cc(Cl)ccc2n1 | inactive
O=C(O)c1ccc(Cn2cnc3c(=S)nc[nH]c32)cc1 | inactive
NS(=O)(=O)c1cccc(NC(=O)CSc2nc3ccccc3n2-c2ccccc2)c1 | 28.2 µM (active)
COc1ccc2nc(N3C(=O)C(O)=C(C(=O)c4ccco4)C3c3ccco3)sc2c1 (configuration not stated) | inactive
Cc1cc(NC(=O)COc2ccc([N+](=O)[O-])cc2)no1 | inactive
CNc1nc(=O)n(C2CCCO2)cc1C (configuration not stated) | inactive
O=C1CC(c2ccccc2)C(=O)N2C(=O)CC(c3ccccc3)C(=O)N12 (configuration not stated) | inactive
COc1cc(C(=O)N2CCN(S(=O)(=O)c3ccc(C(C)C)cc3)CC2)ccc1OCC(=O)N1CCOCC1 | inactive
O=C(Nc1ncc([N+](=O)[O-])s1)C1COc2ccccc2O1 (configuration not stated) | 39.8 µM (active)

Compound | Potency
CN(CCO)S(=O)(=O)c1ccc2c(c1)C(=O)c1cc(S(=O)(=O)N(C)CCO)ccc1-2 | 8.91 µM (active)
CN(C)/N=C/c1cc(Cl)cc([N+](=O)[O-])c1O | inactive
CCc1ccc(NC(=O)Nc2ccncc2)cc1 | inactive
N#Cc1c(-c2ccccc2)nc(SCc2ccc([N+](=O)[O-])cc2)[nH]c1=O | inactive
COc1ccc(/C=C2/CCCc3ccccc3C2=O)cc1 | inactive
Cc1nc(Nc2ccccc2C)c2cnn(C)c2n1 | inactive
COc1ccc(C2c3[nH]c4ccccc4c3CCN2CCCn2cccn2)cc1C (configuration not stated) | inactive
Cc1c[n+]([O-])ccc1[N+](=O)[O-] | inactive
O=C(O)c1ccc(S(=O)(=O)c2ccccc2)s1 | inactive
COC(=O)C1CC2=C(CC(C)(C)CC2=O)N(c2ccccc2)C1=O (configuration not stated) | inactive
Cc1ccc(C)c(S(=O)(=O)N2CCN(CC(=O)Nc3ccc([N+](=O)[O-])cc3)CC2)c1 | inactive
CSc1ncccc1C(=O)Nc1nc2ccc(F)cc2s1 | 39.8 µM (active)
Cc1ccc(CSc2nc(-c3ccccc3)c(C#N)c(=O)[nH]2)cc1 | inactive
CCSc1nsc(NC(=O)Nc2ccccc2OC)n1 | inactive
COc1cc(/C=C/CNC[C@H]2O[C@@H](n3cnc(C(N)=O)n3)[C@H](O)[C@@H]2O)ccc1O | inactive
O=C(Nc1cccc(Br)c1)C1CC(=O)N(C2CCCC2)C1 (configuration not stated) | inactive
O=C(Nc1ccc(NC(=O)c2ccc3c(c2)OCO3)cc1)c1cccc(Cl)c1 | inactive
CC(=NNC(=S)N1CCCCCC1)c1ccccn1 | inactive
c1ccc(CNc2ncnc3[nH]ncc23)cc1 | inactive
NC(=O)C1(Nc2ccc(-c3ccccc3)cc2)CCCC1 | inactive
Cc1ccc(S(=O)(=O)CC(=O)Nc2nnc(C)s2)cc1 | inactive
O=C(Nc1cccc(Br)c1)c1ccc2snnc2c1 | inactive
OCC1(CO)CC2(C1)CC(CO)(CO)C2 | inactive
COc1ccc(-n2cnnc2SCC(=O)Nc2cccc(S(N)(=O)=O)c2)cc1 | inactive
N#CC1=C(N)Oc2cc(N)ccc2C1c1ccccc1 (configuration not stated) | inactive
COc1cccc(CNS(=O)(=O)c2ccc3c(c2)CC(C)N3C(C)=O)c1 (configuration not stated) | inactive

Compound | Potency
C[C@H](O)[C@@H]1C(=O)N2CCc3ccc(N4CCOCC4)cc3[C@@H]2C[C@@H]1N(C)C(=O)C(C)(C)C | inactive
CN(C(=O)c1cccc(NC(=O)Cc2ccc(NC(=O)C3CCN(C(=O)C4CCCCC4)CC3)cc2)c1)C1CCC1 | inactive
Cn1nccc1CNC(=O)c1ccnn1C | inactive
O=c1[nH]n(-c2ccc([N+](=O)[O-])cc2)c(=O)c2ccccc12 | inactive
COc1ccc(-c2sc3ccc(OC)cc3c2C#Cc2ccccn2)cc1 | 28.2 µM (active)
O=C(CN1CCCCCC1)Nc1ccc(Br)cc1[N+](=O)[O-] | inactive
COc1ccc(CNCCCn2cnc3c(OCc4ccccc4)ncnc32)cc1 | inactive
CCc1ccc(C(=O)NNC(=O)C2CCN(c3ncnc4sc(C)c(C)c34)CC2)cc1 | inactive
COc1cc(Cl)c(S(=O)(=O)n2cnc(C)c2)cc1Cl | inactive
O=C(CNC(=O)c1cc(S(=O)(=O)N2CCOCC2)ccc1N1CCCC1)Nc1ccc(F)c(F)c1 | inactive
CCc1nc(C)cn1S(=O)(=O)c1cc([N+](=O)[O-])ccc1Cl | inactive
COc1ccc(-c2ccc3c(c2)C2CC3CCN2CCC#N)cc1 (configuration not stated) | inactive
Cc1ccc(C)c(OCCC(=O)Nc2cccc(S(=O)(=O)N3CCCC3)c2)c1 | inactive
Nc1cc(=O)n(Cc2ccccc2)c(=O)n1Cc1ccccc1 | inactive
Cc1ccc(NC(=O)Nc2cccnc2)cc1 | inactive
Nc1nonc1-n1nnc(C(=O)N/N=C/c2c[nH]c3ccccc23)c1-c1ccccc1 | 31.6 µM (active)
O=C(c1cccc(F)c1)N1CCN(c2ccc([N+](=O)[O-])c3cccnc23)CC1 | 39.8 µM (active)
CN(C(=O)c1ccc(NC(=O)Cc2cccc(NC(=O)C3CCN(C(=O)c4ccccc4)CC3)c2)cc1)C1CC1 | inactive
C=C(C)C(=O)Nc1cccc(C(C)=O)c1 | inactive
Cc1nn(-c2ccccc2)c(C)c1NC(=O)COC(=O)c1cc(Cl)ccc1O | inactive
COc1cccc(CNS(=O)(=O)c2ccc3c(c2)CC(C)N3C(=O)C2CCC2)c1 (configuration not stated) | inactive
COc1ccc(Cn2c(=O)sc3ccccc32)cc1OC | 11.2 µM (active)
Cc1nnc(SCC(=O)Nc2cccc(N)c2)n1-c1ccccc1 | inactive
COc1ccc(-c2onc(C)c2-c2ccc3c(c2)OCCO3)c(O)c1 | inactive
C=CCCC(=O)N1C[C@H]2CON(C)[C@H]2C[C@H]1c1cccc(Nc2ccccc2)c1 | inactive
Cc1cccc(NC(=O)c2nc(S(=O)(=O)Cc3ccccc3)ncc2Cl)c1 | inactive

Compound | Potency
CC1(C)N=C(N)NC(Nc2ccc(Cl)cc2)=N1 | inactive
CCN(C(=O)C1CCCN(c2nc(-c3ccc(OC)cc3)no2)C1)c1ccc(OC)cc1 (configuration not stated) | 35.5 µM (active)
Cc1cc(NC(=O)c2cc3ccccc3o2)no1 | inactive
O=[N+]([O-])c1ccccc1/C=N/n1c(COc2ccccc2)n[nH]c1=S | inactive
O=C(OC12CC3CC(CC(C3)C1)C2)c1ccc(NCc2cc(O)ccc2O)cc1 | inactive
Cc1ccc(-c2nn(-c3ccccc3)cc2/C=C2\SC(=S)N(CCCCCC(=O)O)C2=O)o1 | 15.8 µM (active)
CS(=O)(=O)c1ccc2nc(NC(=O)C3C4C=CC(C4)C3C(=O)O)sc2c1 (configuration not stated) | inactive
N=C1C(c2nc3ccccc3s2)=C(O)CN1NC(=O)c1ccc([N+](=O)[O-])cc1 | inactive
CC(=O)OCC1(O)CC23CCC4c5ccoc5CCC4(C)C2CCC1C3 (configuration not stated) | inactive
COc1ccccc1CNC(=O)CCn1c(=O)sc2ccccc21 | inactive
Cc1ccc(SCC(=O)N2CCN(c3ccc(F)cc3)CC2)cc1 | inactive
O=C(NC1=CC(=O)c2ccccc2C1=O)c1ccccc1 | inactive
Cc1ccccc1OCC(=O)Nc1ccc(N2CCN(C(=O)C(C)C)CC2)c(Cl)c1 | 31.6 µM (active)
Cc1ccccc1OCC(=O)Nc1ccc(S(=O)(=O)N2CCOCC2)cc1 | inactive
CCCc1cc(=O)n2[nH]c(C)c(-c3ccc(Cl)cc3)c2n1 | inactive
COC(C[C@@H](O)C[C@H](O)[C@H](C)OCc1ccccc1)OC | 50.1 µM (active)
COc1ccc(-c2nc(CCNC(=O)c3ccc(Br)o3)cs2)cc1 | 44.7 µM (active)
O=C(Nc1nnc(S(=O)(=O)N2CCCCCC2)s1)c1cccc(Br)c1 | 28.2 µM (active)
CC(NC(=O)CCC(=O)N1CCN(S(=O)(=O)c2ccc(Cl)cc2)CC1)c1ccccc1 (configuration not stated) | inactive
CN(C)C(=S)N=c1ssc(=S)n1Cc1ccco1 | inactive
CCOc1cc(C(=O)N(Cc2ccccc2)c2ccc(C)cc2)ccc1OCC(=O)N1CCOCC1 | inactive
Cc1ccc2oc(=O)ccc2c1 | inactive
Cc1cc(N2C(=O)C(=O)/C(=C(/O)c3ccc(Cl)cc3)C2c2cccc(Br)c2)no1 (configuration not stated) | inactive
